For some assays here: Results with a measured potency or affinity are listed apart. Calls of active or inactive are those of the source. No rule for the calls is given here.
What follows are compounds tested against Plasmodium falciparum protein kinase 6 (PK6, PF3D7_1337100) (UniProt Q8IDW1) (assay: PfPK6 kinase inhibitors, biochemical, TCAMS library (AID 1159586)). Conditions: recombinant PfPK6, Kinase-Glo ATP depletion luminescence.
Plasmodium falciparum protein kinase 6 (PK6, PF3D7_1337100), sequence (Q8IDW1 1-305): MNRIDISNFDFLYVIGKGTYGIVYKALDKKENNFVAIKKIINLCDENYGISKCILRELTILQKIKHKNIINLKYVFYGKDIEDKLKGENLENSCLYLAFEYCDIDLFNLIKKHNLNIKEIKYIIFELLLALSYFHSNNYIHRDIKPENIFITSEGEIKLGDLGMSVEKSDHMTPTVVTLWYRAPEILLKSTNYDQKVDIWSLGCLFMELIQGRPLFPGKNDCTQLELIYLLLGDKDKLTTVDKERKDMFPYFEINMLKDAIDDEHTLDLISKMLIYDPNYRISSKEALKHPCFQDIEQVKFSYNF

outcome, inactive:
CCCC(C)Nc1nc(C)cc(N[C@@H](Cc2ccccc2)C(=O)NCc2cccc(F)c2)n1 (stereo not given in full)
COC(=O)c1cccc(CNCc2cccc(-c3ccc(-c4nc5c(C)cccc5[nH]4)s3)c2)c1
COc1cc(NCCCCCNc2cc(Cl)nc3ccccc23)nc2ccccc12
CCN1CCN(c2ccc(NC(=O)c3cc4c(C)nn(-c5ccccc5)c4s3)cc2C)CC1
CC(C#N)Cc1ccc(-c2cnc(N)c3cc(-c4ccnc(N)n4)ccc23)cc1 (stereo not given)
COc1ccc(C(=O)[C@H]2C[C@@H]2CN(C)CCC(O)c2ccc(Cl)c(Cl)c2)cc1 (stereo not given in full)
Cc1ccc(OCC2CCN(c3ncc(C(=O)NC4CC4)cc3Cl)CC2)cc1
O=C(Nc1cccc(-c2cccc(-c3nc4ccccc4[nH]3)c2)c1)Nc1ccc2c(c1)OCO2
CCN1CCN(Cc2c(O)ccc3c(=O)c(Oc4cc(C)cc(C)c4)c(C(F)(F)F)oc23)CC1
c1ccc(C2=NN=C(c3ccccn3)[C@H]3[C@H]4C[C@@H]([C@@H]23)[C@@H]2[C@H]4[C@H]3C[C@@H]2c2ccccc23)nc1
CN(c1ccc(C(=O)N[C@@H](CCC(=O)O)C(=O)O)cc1)S(=O)(=O)c1ccc2nc(N)[nH]c(=O)c2c1
C=CCc1cc(Cc2cnc(N)nc2N)c2ccc(C)nc2c1OC
COc1c(Br)cc(Br)cc1-c1ccc(CN2C3CCCC2CCC3)[nH]1
Cc1cc(N[C@@H](Cc2ccccc2)C(=O)NCc2cccc(F)c2)nc(NCCOc2ccccc2)n1
Cn1c(N)c(N=O)c(=O)[nH]c1=O
O=C(Nc1cc(F)cc(-c2cccnc2)c1)c1ccc2c(=O)n(Cc3ccccc3)cnc2c1
Cn1ccc(C(=O)Nc2ccc3c(c2)CN(Cc2ccc(N4CCCC4)o2)CCC3)n1
COc1cc(OC)cc(-c2nn(-c3ccc([N+](=O)[O-])cc3C#N)c(=S)n2Cc2ccco2)c1
CCCCCN1CCCN(Cc2cccc(NC(=O)c3ccc(-c4ccccc4)cc3)c2)CC1
C[C@@H]1CCC[C@H](C)N1C[C@@H](O)CNS(=O)(=O)c1cccc(C(F)(F)F)c1
O=C1c2ccc([N+](=O)[O-])cc2C(=O)N1c1ccc2[nH]ncc2c1
NC(=NC1CC1)c1ccc2nc(CCCCCc3nc4ccc(C(N)=NC5CC5)cc4[nH]3)[nH]c2c1
COc1ccc(-c2ccc(NC(=O)c3ccc(F)cc3)cc2)cc1CN1CCCN(C)CC1
Cc1cccc(NC(c2cccs2)c2c(NC(=O)c3ccccc3)sc(C)c2C)n1 (stereo not given)
CC1CCc2c(C(=O)N3CCc4ccccc4C3)csc2C1 (stereo not given)

The compounds below were run against Protein kinase 7 (PK7), Plasmodium falciparum 3D7 (PF3D7_0213400) (UniProt Q7YTF7) (assay: inhibition of Plasmodium PK7 catalytic activity – biochemical, TCAMS antimalarial set, Kinase-Glo luminescence (AID 1159587)). Conditions: recombinant PfPK7, Kinase-Glo ATP depletion luminescence.
Protein kinase 7 (PK7), Plasmodium falciparum 3D7 (PF3D7_0213400), sequence (Q7YTF7 1-343): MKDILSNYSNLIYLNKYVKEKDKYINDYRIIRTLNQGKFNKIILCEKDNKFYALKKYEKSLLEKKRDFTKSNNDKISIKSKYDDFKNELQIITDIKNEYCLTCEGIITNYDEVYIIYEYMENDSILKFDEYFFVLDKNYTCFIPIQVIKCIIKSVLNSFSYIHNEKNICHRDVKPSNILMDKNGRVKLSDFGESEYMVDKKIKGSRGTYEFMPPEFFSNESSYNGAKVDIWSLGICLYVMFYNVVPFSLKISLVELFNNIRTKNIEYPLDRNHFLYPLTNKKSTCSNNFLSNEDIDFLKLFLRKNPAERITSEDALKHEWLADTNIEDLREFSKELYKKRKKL

outcome, inactive:
COc1ccc(OCCn2cc(C(=O)c3ccco3)c3ccccc32)cc1
COc1ccc(CN2CCC(NCc3cccc(C(F)(F)F)c3)CC2)cc1
C=CCN1C(=O)CN(S(=O)(=O)c2ccc(-n3nc(C)cc3C)cc2)C1=S
CN(C)CCCOc1cc(NC(=O)Nc2ccc(-c3ccncc3)c3ccccc23)ccc1I
CCOC(=O)c1ccc(N2CCN(c3cc(C)ccc3C)CC2)c(NC(=O)Nc2ccc(Cl)c(Cl)c2)c1
O=S(=O)(c1ccccc1Cl)N1CCCCC(c2ccc(C(F)(F)F)cc2)=N1
COc1ccc(CC2(c3ccc(F)cc3)N=C(N)N(CCCc3cccnc3)C2=O)cc1 (stereo not given)
O=C(NC1CCCCC1)N(CCCn1ccnc1)Cc1csc(-c2ccc(CNCc3ccccc3)cc2)n1
CCC(CC)NCc1c(O)ccc2c(CNC(CC)CC)c(O)ccc12
O=S(=O)(Nc1cccc(CCN2CCCCC2CCN2CCCC2)c1)c1cccc2ccccc12 (stereo not given)
CC(C)[C@H](NC(=O)c1c(CN2CCC(N3CCCCC3)CC2)c(-c2ccccc2)nc2cc(O)ccc12)c1ccccc1
COc1cc(NC(=O)c2sc(-c3ccc(Cl)cc3)cc2Cl)ccc1OCCN1CCCC1
COc1cc2nc(N3CCC(CNC(=O)c4cccc5cccnc45)CC3)nc(N)c2cc1OC
CNc1ccc(CNCc2ccc(-c3ccc(-c4nc5ccc(C(F)(F)F)cc5[nH]4)s3)cc2)cc1
COc1ccc(CN(C)CCCc2ccc(NC(=O)c3cccc4c(=O)c5cccc(F)c5[nH]c34)cc2)cc1OC
CCCC(C)Nc1nc(C)cc(N[C@@H](Cc2ccccc2)C(=O)NCc2cccc(F)c2)n1 (stereo not given in full)
COC(=O)c1cccc(CNCc2cccc(-c3ccc(-c4nc5c(C)cccc5[nH]4)s3)c2)c1
COc1cc(NCCCCCNc2cc(Cl)nc3ccccc23)nc2ccccc12
CCN1CCN(c2ccc(NC(=O)c3cc4c(C)nn(-c5ccccc5)c4s3)cc2C)CC1
CC(C#N)Cc1ccc(-c2cnc(N)c3cc(-c4ccnc(N)n4)ccc23)cc1 (stereo not given)
COc1ccc(C(=O)[C@H]2C[C@@H]2CN(C)CCC(O)c2ccc(Cl)c(Cl)c2)cc1 (stereo not given in full)
Cc1ccc(OCC2CCN(c3ncc(C(=O)NC4CC4)cc3Cl)CC2)cc1
O=C(Nc1cccc(-c2cccc(-c3nc4ccccc4[nH]3)c2)c1)Nc1ccc2c(c1)OCO2
CCN1CCN(Cc2c(O)ccc3c(=O)c(Oc4cc(C)cc(C)c4)c(C(F)(F)F)oc23)CC1
c1ccc(C2=NN=C(c3ccccn3)[C@H]3[C@H]4C[C@@H]([C@@H]23)[C@@H]2[C@H]4[C@H]3C[C@@H]2c2ccccc23)nc1
CN(c1ccc(C(=O)N[C@@H](CCC(=O)O)C(=O)O)cc1)S(=O)(=O)c1ccc2nc(N)[nH]c(=O)c2c1
C=CCc1cc(Cc2cnc(N)nc2N)c2ccc(C)nc2c1OC
COc1c(Br)cc(Br)cc1-c1ccc(CN2C3CCCC2CCC3)[nH]1
Cc1cc(N[C@@H](Cc2ccccc2)C(=O)NCc2cccc(F)c2)nc(NCCOc2ccccc2)n1
Cn1c(N)c(N=O)c(=O)[nH]c1=O
O=C(Nc1cc(F)cc(-c2cccnc2)c1)c1ccc2c(=O)n(Cc3ccccc3)cnc2c1
Cn1ccc(C(=O)Nc2ccc3c(c2)CN(Cc2ccc(N4CCCC4)o2)CCC3)n1
COc1cc(OC)cc(-c2nn(-c3ccc([N+](=O)[O-])cc3C#N)c(=S)n2Cc2ccco2)c1
CCCCCN1CCCN(Cc2cccc(NC(=O)c3ccc(-c4ccccc4)cc3)c2)CC1
C[C@@H]1CCC[C@H](C)N1C[C@@H](O)CNS(=O)(=O)c1cccc(C(F)(F)F)c1
O=C1c2ccc([N+](=O)[O-])cc2C(=O)N1c1ccc2[nH]ncc2c1
NC(=NC1CC1)c1ccc2nc(CCCCCc3nc4ccc(C(N)=NC5CC5)cc4[nH]3)[nH]c2c1
COc1ccc(-c2ccc(NC(=O)c3ccc(F)cc3)cc2)cc1CN1CCCN(C)CC1
Cc1cccc(NC(c2cccs2)c2c(NC(=O)c3ccccc3)sc(C)c2C)n1 (stereo not given)
CC1CCc2c(C(=O)N3CCc4ccccc4C3)csc2C1 (stereo not given)

Reference: PubChem BioAssay
